This note sets out measurements from PubChem BioAssay (EPA / NIEHS).

Structures are written as SMILES. Several values for one entry are separate records, joined by “and”; a condition that tells them apart may be missing. Identical values can stand only once. Some compounds were tested as several samples or in several runs, with calls that do not always agree. Activity calls are given as the source filed them. The calls were made as follows: active = hit-call score of the fitted dose curve at least 0.9, where 1 is the maximum; inactive = score below 0.9.

Read-out in assay [1]: Macrophage colony-stimulating factor (MCSF), CSF1 (gene 1435)
The assay can be described thus: BSK_hDFCGF_MCSF: BioMAP Diversity Plus: hDFCGF Assay for Macrophage colony-stimulating factor (MCSF) Biomarker Activity (AID 2283060). To be noted: primary human foreskin fibroblasts; actives raise or lower the signal. The gist of the method:
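ELISA read-out of M-CSF in human dermal foreskin fibroblast cultures, 24 h after chemical dosing; gain or loss of signal fitted bidirectionally relative to DMSO baseline.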

Assay [2] can be described thus: BSK_hDFCGF_SRB: Viability Assessment in the BioMAP Diversity Plus: hDFCGF Assay (AID 2283061).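 Also: cells exposed to compound for 24 h before the read.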 To be noted: primary human foreskin fibroblasts. The gist of the method:
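Primary human foreskin fibroblasts; 24 h post-dose; fixed 10% TCA, stained 0.1% SRB, A560 read; total protein as overt cytotoxicity measure; curves fit bidirectionally vs DMSO control.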

Read-out in assay [3]: TIMP metallopeptidase inhibitor 1 (TIMP1), TIMP1 (gene 7076)
The assay can be described thus: BSK_hDFCGF_TIMP1: BioMAP Diversity Plus: hDFCGF Assay for TIMP metallopeptidase inhibitor 1 (TIMP1) Biomarker Activity (AID 2283062). The following applies: primary human foreskin fibroblasts; actives raise or lower the signal. The method, boiled down:
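ELISA readout of TIMP-1 from human dermal foreskin fibroblast cultures 24 h post-dosing. Curves were fitted in both directions against DMSO baseline, with SRB total-protein staining in parallel cultures as a cytotoxicity check.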

Read-out in assay [4]: Monokine induced gamma interferon (MIG), CXCL9 (gene 4283)
The assay can be described thus: BSK_hDFCGF_MIG: BioMAP Diversity Plus: hDFCGF Assay for Monokine induced gamma interferon (MIG) Biomarker Activity (AID 2283063). To be noted: primary human foreskin fibroblasts; actives raise or lower the signal. The method, boiled down:
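Fibroblasts (human foreskin, primary) dosed, 24 h, MIG by ELISA; fit bidirectional vs DMSO.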

Read-out in assay [5]: Plasminogen activator inhibitor-1 (PAI1), SERPINE1 (gene 5054)
The assay can be described thus: BSK_hDFCGF_PAI1: BioMAP Diversity Plus: hDFCGF Assay for Plasminogen activator inhibitor-1 (PAI1) Biomarker Activity (AID 2283066). The following applies: primary human foreskin fibroblasts; actives raise or lower the signal. The gist of the method: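 Human foreskin fibroblasts in the hDFCGF system were dosed with compound for 24 h; PAI-1 was quantified by ELISA. Bidirectional curve fitting used DMSO as negative control and baseline.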

Read-out in assay [6]: Intercellular Adhesion Molecule 1 (ICAM1), ICAM1 (gene 3383)
The assay can be described thus: BSK_KF3CT_ICAM1: BioMAP Diversity Plus: KF3CT Assay for Intercellular Adhesion Molecule 1 (ICAM1) Biomarker Activity (AID 2283067). To be noted: primary human keratinocytes with fibroblasts; actives raise or lower the signal. The gist of the method: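 ELISA readout of ICAM-1; KF3CT human skin co-culture (keratinocytes + foreskin fibroblasts), 24 h post-dose; gain/loss fit vs DMSO baseline.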

Read-out in assay [7]: Interferon-gamma inducible Protein 10 (IP10), CXCL10 (gene 3627)
The assay can be described thus: BSK_KF3CT_IP10: BioMAP Diversity Plus: KF3CT Assay for Interferon-gamma inducible Protein 10 (IP10) Biomarker Activity (AID 2283068). The following applies: primary human keratinocytes with fibroblasts; actives raise or lower the signal. The gist of the method:
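In a primary skin co-culture of keratinocytes and fibroblasts, IP-10 is quantified by ELISA at 24 h after dosing. SRB staining of parallel wells monitors overt toxicity. Curves are fitted both directions against DMSO.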

The nature of assay [8]: BSK_KF3CT_SRB: Viability Assessment in the BioMAP Diversity Plus: KF3CT Assay (AID 2283069).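 Also: total protein by sulforhodamine B staining as a cytotoxicity measure; read 24 h after compound addition.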 To be noted: primary human keratinocytes with fibroblasts. The method, boiled down:
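Human keratinocyte and foreskin fibroblast co-culture exposed to chemical for 24 h. Total protein measured in parallel cultures by 0.1% sulforhodamine B staining after 10% TCA fixation, read at 560 nm; bidirectional fit relative to DMSO.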

Read-out in assay [9]: Interleukin-1 alpha (IL1a), IL1A (gene 3552)
In words: BSK_KF3CT_IL1a: BioMAP Diversity Plus: KF3CT Assay for Interleukin-1 alpha (IL1a) Biomarker Activity (AID 2283070). To be noted: primary human keratinocytes with fibroblasts; actives raise or lower the signal. The method, boiled down:
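Primary human keratinocyte plus foreskin fibroblast co-culture, dosed and measured at 24 h in 96-well plates. IL-1a level quantified by ELISA; bidirectional fit relative to DMSO.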

Read-out in assay [10]: TIMP metallopeptidase inhibitor 2 (TIMP2), TIMP2 (gene 7077)
The assay can be described thus: BSK_KF3CT_TIMP2: BioMAP Diversity Plus: KF3CT Assay for TIMP metallopeptidase inhibitor 2 (TIMP2) Biomarker Activity (AID 2283071). To be noted: primary human keratinocytes with fibroblasts; actives raise or lower the signal. The gist of the method: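 Human primary keratinocyte/foreskin fibroblast co-culture dosed with chemical and sampled at 24 h. TIMP-2 levels quantified by ELISA; bidirectional fitting against DMSO negative control as baseline.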

Read-out in assay [11]: Transforming growth factor beta 1 (TGFb1), TGFB1 (gene 7040)
The assay can be described thus: BSK_KF3CT_TGFb1: BioMAP Diversity Plus: KF3CT Assay for Transforming growth factor beta 1 (TGFb1) Biomarker Activity (AID 2283072). To be noted: primary human keratinocytes with fibroblasts; actives raise or lower the signal. The gist of the method:
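Human keratinocyte plus foreskin fibroblast primary co-culture, dosed with chemical for 24 h. TGF-b1 quantified by ELISA. Activity fitted bidirectionally against DMSO negative control as baseline.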

Read-out in assay [12]: C-C motif chemokine 2 (Homo sapiens) (UniProt P13500)
In words: BSK_KF3CT_MCP1: BioMAP Diversity Plus: KF3CT Assay for Monocyte Chemoattractant Protein 1 (MCP1/CCL2) Biomarker Activity (AID 2283073). To be noted: primary human keratinocytes with fibroblasts; actives raise or lower the signal. The method, boiled down: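 KF3CT skin co-culture (keratinocytes/foreskin fibroblasts), 24 h post-dose; MCP-1 by ELISA; gain/loss of signal fit bidirectionally vs DMSO baseline.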

Read-out in assay [13]: Matrix Metallopeptidase 9 (MMP9), MMP9 (gene 4318)
The assay can be described thus: BSK_KF3CT_MMP9: BioMAP Diversity Plus: KF3CT Assay for Matrix Metallopeptidase 9 (MMP9) Biomarker Activity (AID 2283074).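 As to AC50: MMP9 protein level quantified by ELISA in the co-culture.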 The following applies: primary human keratinocytes with fibroblasts; actives raise or lower the signal. The method, boiled down: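 Human keratinocyte and foreskin fibroblast co-culture exposed to chemicals for 24 h; MMP9 biomarker measured by ELISA, bidirectional fitting relative to DMSO; cytotoxicity tracked by SRB total protein staining in parallel cultures.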

Read-out in assay [14]: urokinase plasminogen activator (uPA), PLAU (gene 5328)
The assay can be described thus: BSK_KF3CT_uPA: BioMAP Diversity Plus: KF3CT Assay for urokinase plasminogen activator (uPA) Biomarker Activity (AID 2283075). The following applies: primary human keratinocytes with fibroblasts; actives raise or lower the signal. The method, boiled down:
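Primary human keratinocyte/foreskin fibroblast co-culture exposed to chemical; uPA measured by ELISA at 24 h. Bidirectional fit versus DMSO, with parallel SRB total-protein staining for cytotoxicity.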

Read-out in assay [15]: CD40, CD40 (gene 958)
In words: BSK_LPS_CD40: BioMAP Diversity Plus: LPS Assay for CD40 Biomarker Activity (AID 2283076). The following applies: primary human HUVEC with PBMC; actives raise or lower the signal. The gist of the method: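 ELISA readout of CD40 in HUVEC/PBMC co-culture (BSK_LPS system), 24 h post-dosing; bidirectional curve fit, DMSO baseline; parallel SRB total-protein staining for cytotoxicity.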

Read-out in assay [16]: E-selectin (Homo sapiens) (UniProt P16581)
In words: BSK_LPS_Eselectin: BioMAP Diversity Plus: LPS Assay for Eselectin Biomarker Activity (AID 2283077). The following applies: primary human HUVEC with PBMC; actives raise or lower the signal. The gist of the method: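 ELISA readout of E-selectin, 24 h post-dose, HUVEC + PBMC co-culture (LPS system). Gain or loss of signal vs DMSO baseline, bidirectional fit.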

Read-out in assay [17]: Interleukin-8 (IL8), CXCL8 (gene 3576)
The assay can be described thus: BSK_LPS_IL8: BioMAP Diversity Plus: LPS Assay for Interleukin-8 (IL8) Biomarker Activity (AID 2283078). The following applies: primary human HUVEC with PBMC; actives raise or lower the signal. The method, boiled down:
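HUVEC + PBMC co-culture, LPS-activated; test chemicals dosed, IL-8 read by ELISA at 24 h. Bidirectional curve fit vs DMSO baseline (gain or loss of signal).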

Assay [18] can be described thus: BSK_LPS_SRB: Viability Assessment in the BioMAP Diversity Plus: LPS Assay (AID 2283079).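 Also: total protein by sulforhodamine B absorbance as a cytotoxicity measure; measured one day after compound addition; fitted in both directions against DMSO so loss or gain of signal counts.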 The following applies: primary human HUVEC with PBMC. The method, boiled down:
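HUVEC + PBMC co-culture, LPS-stimulated; compound 24 h. 10% TCA fix, 0.1% SRB stain, A560. Bidirectional fit vs DMSO.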

Read-out in assay [19]: Vascular cell adhesion molecule 1 (VCAM1), VCAM1 (gene 7412)
The assay can be described thus: BSK_hDFCGF_VCAM1: BioMAP Diversity Plus: hDFCGF Assay for Vascular cell adhesion molecule 1 (VCAM1) Biomarker Activity (AID 2283065). To be noted: primary human foreskin fibroblasts; actives raise or lower the signal. The method, boiled down: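 ELISA read-out of VCAM-1 on human skin fibroblasts, 24 h post-dose; gain or loss of signal fitted bidirectionally against DMSO baseline.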

Sequence of E-selectin (Homo sapiens) (P16581 whole entry, looked up): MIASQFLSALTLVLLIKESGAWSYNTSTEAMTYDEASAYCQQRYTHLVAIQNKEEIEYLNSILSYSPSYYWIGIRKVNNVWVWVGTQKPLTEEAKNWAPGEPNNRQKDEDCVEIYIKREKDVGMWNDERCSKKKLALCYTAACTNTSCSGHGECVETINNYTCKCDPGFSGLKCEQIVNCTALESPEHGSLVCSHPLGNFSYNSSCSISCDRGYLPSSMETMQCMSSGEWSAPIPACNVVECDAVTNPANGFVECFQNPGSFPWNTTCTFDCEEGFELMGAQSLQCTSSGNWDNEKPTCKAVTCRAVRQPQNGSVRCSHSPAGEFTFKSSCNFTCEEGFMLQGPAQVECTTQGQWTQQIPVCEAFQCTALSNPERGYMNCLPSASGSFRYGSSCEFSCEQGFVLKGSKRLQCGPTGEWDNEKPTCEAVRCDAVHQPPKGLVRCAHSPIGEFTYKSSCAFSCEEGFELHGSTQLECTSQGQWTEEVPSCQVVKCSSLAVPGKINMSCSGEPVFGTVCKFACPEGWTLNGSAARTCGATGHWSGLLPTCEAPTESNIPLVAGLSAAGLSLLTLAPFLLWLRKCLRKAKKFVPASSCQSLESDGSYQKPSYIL

For `CC(Cc1ccc(OCC(=O)O)cc1)NCC(O)c1csc(C(F)(F)F)n1` (stereo not given), the outcome in assay [1], in [2], in [3], in assay [4], in assay [5] and in [6] was inactive. The result in assay [7], in assay [8], in assay [9], in [10], in assay [11] and in assay [12] was inactive. Also, the result in assay [13], in assay [14], in [15], in [16], in assay [17] and in assay [18] was inactive.

`CCOC(=O)c1ccccc1C(=O)OCC`: the outcome in [1], in assay [2], in assay [3], in assay [4], in assay [5] and in assay [6] was inactive. Besides, the result in assay [7], in [8], in assay [9], in assay [10], in [11] and in assay [12] was inactive. For the same molecule, the result in assay [13], in assay [15], in assay [16], in assay [17] and in assay [18] was inactive.

As a reminder, the AC50 is the midpoint of the concentration-response curve, whichever way the signal moves. On to `ClC(Cl)=C(c1ccc(Cl)cc1)c1ccccc1Cl`, for which the AC50 in [1] was 2.86 µM (active); in [2] it was 3.51 µM (active); in assay [3], 3.94 µM (active); in assay [4], 4.45 µM (active); in [5] it was 4.24 µM (active); in assay [6] it was 5.72 µM (active). Moreover, the AC50 in assay [7] is 3.5 µM (active); in assay [8], 6.86 µM (active); in assay [9] it was 7 µM (active); in assay [10] it was 3.67 µM (active); in assay [11], 5.46 µM (active); in assay [12] it was 7.15 µM (active). For the same molecule, the AC50 is 4.38 µM (active) in [13]; 11.2 µM (active) in [14]; 20 µM (active) in [15]; 33.4 µM (active) in [16]; 20 µM (active) in [17]; 29.6 µM (active) in assay [18].

Take `CCOP(=S)(S)OCC`: the outcome in assay [1], in assay [2], in assay [3], in assay [4], in assay [5] and in [6] was inactive. Moreover, the result in assay [7], in [8], in [9], in assay [10], in assay [11] and in assay [12] was inactive. In addition, the outcome in [13], in assay [14], in assay [15], in assay [16], in assay [17] and in assay [18] was inactive.

Take `COCCOCCO`: the result in assay [1], in [2], in assay [3], in assay [4], in assay [5] and in assay [6] was inactive. The result in assay [7], in assay [8], in assay [9], in assay [11], in [13] and in assay [14] was inactive. The result in [15], in [16], in assay [17] and in assay [18] was inactive. The AC50 in assay [10] was 0.148 µM (active); in assay [12], 0.254 µM (active).

As to `O=C(O)C(F)(OC(F)(F)C(F)(F)C(F)(F)F)C(F)(F)F` (stereo not given), the outcome in [1], in assay [2], in [3], in assay [4], in assay [19] and in assay [5] was inactive. The result in assay [6], in [7], in [8], in assay [9], in assay [10] and in assay [12] was inactive. The outcome in assay [13], in assay [14], in [15], in assay [16], in [17] and in [18] was inactive. The AC50 in [17] is 18 µM (active) and 12.1 µM (active).

As to `ClC(Cl)(Cl)c1ccccc1`, the result in assay [1], in [2], in assay [3], in assay [4], in assay [5] and in assay [6] was inactive. Moreover, the outcome in assay [7], in assay [8], in assay [9], in assay [10], in assay [11] and in assay [12] was inactive. Further, the outcome in assay [13], in assay [15], in assay [16], in [17] and in assay [18] was inactive.
